In PubChem BioAssay:

How the values were obtained:
[1] = test system: Botulinum neurotoxin type F light chain protease (Clostridium botulinum); experiment: Clostridium botulinum type F light chain protease inhibitors, microsphere substrate cleavage, validation (AID 588459); settings: multiplex microsphere protease substrate cleavage assay, flow cytometry; at 10 µM; stronger effect = higher value
[2] = molecular target: Botulinum neurotoxin type A (Clostridium botulinum) (UniProt P0DPI0); experiment: BoNT/A light chain protease inhibitors, biochemical, multiplex microsphere flow cytometry, validation set (AID 588460); settings: at 10 µM, stronger effect = higher value
Chain of Botulinum neurotoxin type A (Clostridium botulinum) (P0DPI0 whole entry, looked up): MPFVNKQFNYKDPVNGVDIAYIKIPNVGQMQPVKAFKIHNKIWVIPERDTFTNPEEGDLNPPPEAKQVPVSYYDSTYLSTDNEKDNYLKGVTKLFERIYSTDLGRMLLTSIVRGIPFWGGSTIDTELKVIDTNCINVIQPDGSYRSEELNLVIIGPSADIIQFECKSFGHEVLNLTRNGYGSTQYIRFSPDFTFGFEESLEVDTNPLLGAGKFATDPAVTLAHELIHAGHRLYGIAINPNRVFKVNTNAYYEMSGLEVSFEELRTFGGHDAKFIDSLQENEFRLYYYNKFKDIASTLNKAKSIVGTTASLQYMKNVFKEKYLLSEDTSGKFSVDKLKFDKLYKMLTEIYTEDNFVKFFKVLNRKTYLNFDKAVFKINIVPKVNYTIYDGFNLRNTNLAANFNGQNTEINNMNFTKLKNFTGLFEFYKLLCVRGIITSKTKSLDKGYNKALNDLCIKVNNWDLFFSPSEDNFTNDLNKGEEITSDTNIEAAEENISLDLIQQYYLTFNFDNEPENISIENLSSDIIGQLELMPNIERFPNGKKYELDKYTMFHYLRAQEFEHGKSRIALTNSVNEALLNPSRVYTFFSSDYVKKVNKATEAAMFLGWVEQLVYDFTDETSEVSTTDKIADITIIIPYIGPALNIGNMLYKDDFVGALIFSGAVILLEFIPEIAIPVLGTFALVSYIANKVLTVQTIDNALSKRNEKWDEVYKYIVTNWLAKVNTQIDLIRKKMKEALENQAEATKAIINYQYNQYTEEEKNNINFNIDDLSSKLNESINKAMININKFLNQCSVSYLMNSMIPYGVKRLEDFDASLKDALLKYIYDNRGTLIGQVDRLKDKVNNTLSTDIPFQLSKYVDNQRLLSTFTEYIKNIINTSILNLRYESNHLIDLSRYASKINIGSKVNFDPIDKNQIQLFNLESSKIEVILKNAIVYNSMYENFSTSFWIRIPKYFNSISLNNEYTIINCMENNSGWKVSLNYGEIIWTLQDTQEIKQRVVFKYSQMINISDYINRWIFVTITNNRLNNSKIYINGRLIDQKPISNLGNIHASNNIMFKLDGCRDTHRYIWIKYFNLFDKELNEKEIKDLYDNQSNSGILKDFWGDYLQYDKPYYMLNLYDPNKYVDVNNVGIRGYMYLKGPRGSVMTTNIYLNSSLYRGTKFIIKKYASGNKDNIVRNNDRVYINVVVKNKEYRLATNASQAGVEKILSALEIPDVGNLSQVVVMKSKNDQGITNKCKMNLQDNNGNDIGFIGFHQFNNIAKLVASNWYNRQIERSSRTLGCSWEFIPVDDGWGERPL

[3] = molecular target: Lethal factor (Bacillus anthracis) (UniProt P15917); experiment: Bacillus anthracis lethal factor inhibition, microsphere flow cytometry protease assay, validation at 10 µM (AID 588461); settings: multiplex microsphere protease cleavage assay, stronger effect = higher value
Chain of Lethal factor (Bacillus anthracis) (P15917 whole entry, looked up): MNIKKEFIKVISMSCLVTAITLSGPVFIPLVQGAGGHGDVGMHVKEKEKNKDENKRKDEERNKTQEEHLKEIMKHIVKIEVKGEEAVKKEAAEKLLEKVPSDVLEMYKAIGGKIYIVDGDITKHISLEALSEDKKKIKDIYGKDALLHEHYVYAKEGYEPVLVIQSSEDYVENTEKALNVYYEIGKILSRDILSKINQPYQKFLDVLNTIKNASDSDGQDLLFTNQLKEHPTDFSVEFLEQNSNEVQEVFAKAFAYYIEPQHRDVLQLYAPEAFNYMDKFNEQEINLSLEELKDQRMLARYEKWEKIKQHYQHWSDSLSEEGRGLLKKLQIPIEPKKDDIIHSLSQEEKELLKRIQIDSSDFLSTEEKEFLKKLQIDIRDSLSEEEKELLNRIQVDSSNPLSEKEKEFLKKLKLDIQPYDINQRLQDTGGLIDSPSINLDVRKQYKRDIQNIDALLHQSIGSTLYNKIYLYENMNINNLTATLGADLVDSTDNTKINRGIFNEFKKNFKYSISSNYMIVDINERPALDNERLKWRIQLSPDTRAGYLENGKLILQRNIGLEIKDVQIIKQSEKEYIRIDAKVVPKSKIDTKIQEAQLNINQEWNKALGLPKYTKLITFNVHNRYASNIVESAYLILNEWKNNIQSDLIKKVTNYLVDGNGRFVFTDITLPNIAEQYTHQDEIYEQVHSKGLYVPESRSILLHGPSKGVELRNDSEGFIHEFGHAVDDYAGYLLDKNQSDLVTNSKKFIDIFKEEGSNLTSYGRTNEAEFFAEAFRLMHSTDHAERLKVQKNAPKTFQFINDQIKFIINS

Measured: inhibition

COc1ccc2c(c1OC)C(=O)NC(C)=C(C(=O)OC(C)(C)C)C2O (configuration not stated)
inactive: [1] 4.3% | [2] -0.4% | [3] -5.3%

CCCCCC(=O)O[C@]1(C(C)=O)CC[C@H]2[C@@H]3CCC4=CC(=O)CC[C@]4(C)[C@H]3CC[C@@]21C
inactive: [1] 1.9% | [2] 1.3% | [3] -1.6%

C[C@]12CCC(=O)C=C1CC[C@@H]1[C@@H]2C(=O)C[C@@]2(C)[C@H]1CC[C@]2(O)C(=O)CO
inactive: [1] -4.6% | [2] -1.7% | [3] -0.3%

C=C(C)COc1ccc(-c2nc(N)ncc2-c2ccc(OC)cc2)c(O)c1
inactive: [1] 2.8% | [2] 1.4% | [3] -5.3%

Clc1ccc(CCNc2ncnc3nc[nH]c23)cc1
inactive: [1] 4.5% | [2] 0.1% | [3] -3.1%

COc1ccc(CN(CCN(C)C)c2ccccn2)cc1
inactive: [1] 0.8% | [2] 1.3% | [3] -14.9%

CN(C)CCOC(c1ccccc1)c1ccccc1
inactive: [1] -0.7% | [2] 0.3% | [3] -5%

O=C(NCCc1nc2ccccc2[nH]1)c1cccc(Br)c1
inactive: [1] -3.2% | [2] -1.3% | [3] -7.9%

Cc1nc2cc3ccccc3cc2c(=O)[nH]1
inactive: [1] -2% | [2] 1.5% | [3] 3.7%

CN(CCCN1CCOCC1)Cc1cn(C)nc1-c1ccccc1F
inactive: [1] 0% | [2] -0.8% | [3] -6.1%

O=Cc1ccc(N2CCCCC2)cc1
inactive: [1] -0.8% | [2] -0.3% | [3] -1.6%

O=[N+]([O-])c1ccc(O)c2ncccc12
inactive: [1] -1.5% | [2] -3.7% | [3] -2.8%

CN(C)CCOC(C)(c1ccccc1)c1ccccn1 (configuration not stated)
inactive: [1] 1.4% | [2] 0.5% | [3] -3.8%

COc1ccc(N2CCN(C(=S)NCc3ccccc3)CC2)cc1
inactive: [1] 2.4% | [2] -0.6% | [3] 2.2%

COc1ccc(CCNc2ncnc3c2[nH]c2cc(OC)c(OC)cc23)cc1OC
inactive: [1] -0.5% | [2] -0.5% | [3] -0.7%

CSCCC(NC(C)=O)C(=O)Oc1ccc2c3c(c(=O)oc2c1)CCCC3 (configuration not stated)
inactive: [1] -3.3% | [2] -1.8% | [3] -1.8%

Cc1ccc2nc3c(cc(C(=O)NCC4CCCO4)c(=N)n3CCCOC(C)C)c(=O)n2c1 (configuration not stated)
inactive: [1] 3.3% | [2] -0.1% | [3] -4%

O=C(c1ccco1)N1CCCN(Cc2nc(-c3ccc4c(c3)OCO4)no2)CC1
inactive: [1] 1% | [2] 0% | [3] 3.6%

C[C@]12CC[C@@H]3c4ccc(O)cc4[C@@H](O)C[C@H]3[C@@H]1CC[C@@H]2O
inactive: [1] 3.3% | [2] -0.4% | [3] 0.8%

N#C/C(=C/c1ccccc1)C(=O)NCc1ccccc1
inactive: [1] 5.2% | [2] 0.1% | [3] -7.6%

NC(=O)c1c(-c2ccccc2)oc2ccc(O)cc12
inactive: [1] -1.9% | [2] -0.3% | [3] -5.1%

CC(=O)OC(CC(=O)O)C[N+](C)(C)C (configuration not stated)
inactive: [1] 3.4% | [2] 0% | [3] -3.6%

C[N+]12CCCCC1C(COC(=O)c1ccc3c(c1)OCO3)CCC2 (configuration not stated)
inactive: [1] 2.1% | [2] 0.2% | [3] -0.7%

C=CCc1ccc(OCC(O)COc2ccc(CC=C)cc2OC)c(OC)c1
inactive: [1] 5.2% | [2] -0.2% | [3] -6.2%

CC[N+]1(CC)CC2=Cc3ccccc3CC2C1 (configuration not stated)
inactive: [1] -1.1% | [2] 0% | [3] 3%

CNCCc1ccccn1
inactive: [1] 1.1% | [2] 1.1% | [3] -8.2%

CCN(CC)CCCNC(=O)C1c2ccccc2Oc2ccccc21
inactive: [1] 4.2% | [2] 0.7% | [3] -0.4%

COc1ccc(OCC(=O)N2c3ccc(C)cc3C3CN(C)CCC32)cc1 (configuration not stated)
inactive: [1] -4.9% | [2] -0.7% | [3] -2.6%

CC#C[C@]1(O)CC[C@H]2[C@@H]3CCC4=CC(=O)CCC4=C3[C@@H](c3ccc(N(C)C)cc3)C[C@@]21C
inactive: [1] -3.9% | [2] -2% | [3] -7.2%
